Results: PubChem BioAssay (NCI)
Compounds without any hit were thinned out: in the full panel of roughly 83,000, 20% have a hit.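 Activity criterion: percent growth below 10, measured after cells in 96-well plates were exposed to a single compound concentration for 48 hours.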 Calls of active or inactive are those of the source.

Legend:
Assay in all cases: NCI-60 one-dose screen, 48 h (100 = growth as untreated, 0 = no growth, -100 = all killed)
Conditions in all cases: 10 µM
HCT-15 colon = tested on: HCT-15 colon
HT29 colon = tested on: HT29 colon
SNB-75 CNS = tested on: SNB-75 CNS
SNB-19 CNS = tested on: SNB-19 CNS
U251 CNS = tested on: U251 CNS
PC-3 prostate = tested on: PC-3 prostate
SK-MEL-5 melanoma = tested on: SK-MEL-5 melanoma
UACC-62 melanoma = tested on: UACC-62 melanoma
LOX IMVI melanoma = tested on: LOX IMVI melanoma
SK-MEL-28 melanoma = tested on: SK-MEL-28 melanoma
SK-MEL-2 melanoma = tested on: SK-MEL-2 melanoma
EKVX NSCLC = tested on: EKVX NSCLC
SN12C renal = tested on: SN12C renal
UO-31 renal = tested on: UO-31 renal
TK-10 renal = tested on: TK-10 renal
ACHN renal = tested on: ACHN renal
CAKI-1 renal = tested on: CAKI-1 renal
A498 renal = tested on: A498 renal
MOLT-4 leukemia = tested on: MOLT-4 leukemia
CCRF-CEM leukemia = tested on: CCRF-CEM leukemia

Measured: growth

N#Cc1c(-c2ccc(Cl)cc2)csc1NC(=O)Nc1ccc(Cl)c(C(F)(F)F)c1
inactive: SNB-75 CNS 36.5% | SNB-19 CNS 31.6% | UACC-62 melanoma 16.2% | LOX IMVI melanoma 11.7% | SK-MEL-28 melanoma 28.4% | EKVX NSCLC 11.9% | SN12C renal 14.4% | UO-31 renal 28.2% | TK-10 renal 10.3% | CAKI-1 renal 13.5% | A498 renal 35.6%
active: HCT-15 colon 4.52% | HT29 colon 1.62% | U251 CNS 2.57% | PC-3 prostate 1.89% | SK-MEL-5 melanoma -24.2% | SK-MEL-2 melanoma 5.43% | ACHN renal 3.38% | MOLT-4 leukemia 1.45%

CC(C)(C)OC(=O)N1CCc2c(sc3ncnc(N/N=C/c4cccc(Br)c4)c23)C1
inactive: HCT-15 colon 18.8% | HT29 colon 47.7% | SNB-75 CNS 67.6% | SNB-19 CNS 64.7% | U251 CNS 51% | PC-3 prostate 44.4% | SK-MEL-5 melanoma 44.1% | UACC-62 melanoma 43% | LOX IMVI melanoma 33.1% | SK-MEL-28 melanoma 75.2% | SK-MEL-2 melanoma 76.1% | EKVX NSCLC 26.3% | SN12C renal 50.9% | UO-31 renal 21% | TK-10 renal 56.3% | ACHN renal 33.9% | CAKI-1 renal 31.4% | A498 renal 72.7% | MOLT-4 leukemia 18%

CC(C)(C)c1ccc(S(=O)(=O)Oc2ccc(NC(=O)C3CCCCC3)cc2)cc1
inactive: HCT-15 colon 36.8% | HT29 colon 44.9% | SNB-75 CNS 80.1% | SNB-19 CNS 49.2% | U251 CNS 43.9% | PC-3 prostate 22.3% | SK-MEL-5 melanoma 26.3% | UACC-62 melanoma 31.1% | LOX IMVI melanoma 48.7% | SK-MEL-28 melanoma 66.8% | SK-MEL-2 melanoma 31.6% | EKVX NSCLC 23.8% | SN12C renal 60.2% | UO-31 renal 38% | TK-10 renal 57.8% | ACHN renal 25.7% | CAKI-1 renal 58.3% | A498 renal 90% | MOLT-4 leukemia 33.5%

COc1ccc(C2=Cn3c(CCC(=O)c4nc5ccccc5[nH]4)nnc3SC2)cc1
inactive: HCT-15 colon 104% | HT29 colon 58.2% | SNB-75 CNS 110% | SNB-19 CNS 113% | U251 CNS 94.1% | PC-3 prostate 84.2% | SK-MEL-5 melanoma 87.7% | UACC-62 melanoma 106% | LOX IMVI melanoma 83.7% | SK-MEL-28 melanoma 111% | SK-MEL-2 melanoma 106% | EKVX NSCLC 90.3% | SN12C renal 98.9% | UO-31 renal 82% | TK-10 renal 125% | ACHN renal 110% | CAKI-1 renal 96.9% | A498 renal 58% | MOLT-4 leukemia 43.2%

CN(C)CCCOc1ccccc1NC1=C(Cl)C(=O)C(Nc2ccccc2OCCCN(C)C)=C(Cl)C1=O
inactive: SNB-75 CNS 35% | SK-MEL-28 melanoma 14.1% | A498 renal 65.1%
active: HCT-15 colon -49% | HT29 colon -51% | SNB-19 CNS -87.1% | U251 CNS -86.1% | PC-3 prostate -20.8% | SK-MEL-5 melanoma -96.3% | UACC-62 melanoma -77.8% | LOX IMVI melanoma -74.9% | SK-MEL-2 melanoma -63.8% | EKVX NSCLC -82% | SN12C renal -86.7% | UO-31 renal -99% | TK-10 renal -98.3% | ACHN renal -98% | CCRF-CEM leukemia -16.5% | MOLT-4 leukemia -33.8%

S=C(SSC(=S)N(c1ccccc1)c1ccccc1)N(c1ccccc1)c1ccccc1
inactive: HCT-15 colon 103% | HT29 colon 96.6% | SNB-75 CNS 100% | SNB-19 CNS 99.4% | U251 CNS 87.9% | PC-3 prostate 81.9% | SK-MEL-5 melanoma 102% | UACC-62 melanoma 103% | LOX IMVI melanoma 95.2% | SK-MEL-28 melanoma 111% | SK-MEL-2 melanoma 95.1% | EKVX NSCLC 118% | SN12C renal 94.5% | UO-31 renal 97.1% | TK-10 renal 95.3% | ACHN renal 114% | A498 renal 114% | CCRF-CEM leukemia 87.9% | MOLT-4 leukemia 93.9%

Cc1ccc(S(=O)(=O)N(C)CCCCCC(=O)O)cc1
inactive: HCT-15 colon 97.8% | HT29 colon 92.5% | SNB-75 CNS 94% | SNB-19 CNS 108% | U251 CNS 104% | PC-3 prostate 98.2% | SK-MEL-5 melanoma 105% | UACC-62 melanoma 106% | LOX IMVI melanoma 95.4% | SK-MEL-28 melanoma 105% | SK-MEL-2 melanoma 99.9% | EKVX NSCLC 95.9% | SN12C renal 106% | UO-31 renal 88.3% | TK-10 renal 89.4% | ACHN renal 102% | A498 renal 110% | CCRF-CEM leukemia 110% | MOLT-4 leukemia 95.1%

CC(=O)OC/C=C(/C)C[P+](c1ccccc1)(c1ccccc1)c1ccccc1
inactive: HCT-15 colon 73.3% | HT29 colon 59.8% | SNB-75 CNS 76.8% | SNB-19 CNS 47% | U251 CNS 35.8% | PC-3 prostate 41.3% | SK-MEL-5 melanoma 43.1% | UACC-62 melanoma 47.6% | LOX IMVI melanoma 55.2% | SK-MEL-28 melanoma 69% | SK-MEL-2 melanoma 83.8% | EKVX NSCLC 82.4% | SN12C renal 51.5% | UO-31 renal 61.1% | TK-10 renal 70.6% | ACHN renal 70% | A498 renal 81.9% | CCRF-CEM leukemia 52.7% | MOLT-4 leukemia 78.2%

COc1cccc(CNc2cccc3cn[nH]c23)c1O
inactive: HCT-15 colon 93.4% | HT29 colon 99.7% | SNB-75 CNS 82% | SNB-19 CNS 96.5% | U251 CNS 92.9% | PC-3 prostate 84.5% | SK-MEL-5 melanoma 82.2% | UACC-62 melanoma 85.6% | LOX IMVI melanoma 90.4% | SK-MEL-28 melanoma 100% | SK-MEL-2 melanoma 103% | EKVX NSCLC 79.9% | SN12C renal 91% | UO-31 renal 60.1% | TK-10 renal 92.4% | ACHN renal 98.7% | CAKI-1 renal 85.9% | CCRF-CEM leukemia 101% | MOLT-4 leukemia 98%

CCC(c1ccc(OC)cc1)C(CC)c1ccc(O)c(CN2CCN(C)CC2)c1 (centres undefined)
inactive: HT29 colon 12.1% | SNB-75 CNS 56.9% | SNB-19 CNS 74.5% | U251 CNS 29.8% | PC-3 prostate 45.1% | LOX IMVI melanoma 46.2% | SK-MEL-2 melanoma 62.2% | EKVX NSCLC 44.3% | SN12C renal 55.1% | UO-31 renal 37.3% | TK-10 renal 72.2% | ACHN renal 69% | CAKI-1 renal 41.1% | CCRF-CEM leukemia 56.9% | MOLT-4 leukemia 57.4%
active: HCT-15 colon 1.58% | SK-MEL-5 melanoma 4.57% | UACC-62 melanoma -30.5% | SK-MEL-28 melanoma -13.2%

CCOC(=O)c1cc(C(=O)c2cc(OC)c(OC)c(OC)c2)n2ncc3ccccc3c12
inactive: HCT-15 colon 58.5% | HT29 colon 29.6% | SNB-75 CNS 79.5% | SNB-19 CNS 88.2% | U251 CNS 81% | PC-3 prostate 54.6% | SK-MEL-5 melanoma 34.5% | UACC-62 melanoma 70.2% | LOX IMVI melanoma 66.3% | SK-MEL-28 melanoma 90.9% | SK-MEL-2 melanoma 78.5% | EKVX NSCLC 94.5% | SN12C renal 101% | UO-31 renal 75.6% | TK-10 renal 97.3% | ACHN renal 78.7% | A498 renal 73.6% | CCRF-CEM leukemia 70.1% | MOLT-4 leukemia 62%

COc1cc(-c2nn(-c3cccc(NC(=O)NCCNC(=O)c4cccc(C(F)(F)F)c4)c3)cc2-c2ccncc2)ccc1Cl
active: SK-MEL-5 melanoma 7.16%
inactive: HCT-15 colon 53.2% | HT29 colon 21.1% | SNB-75 CNS 16.5% | SNB-19 CNS 53.5% | U251 CNS 28.4% | PC-3 prostate 17.6% | UACC-62 melanoma 50.7% | LOX IMVI melanoma 31.7% | SK-MEL-28 melanoma 57.6% | SK-MEL-2 melanoma 21.5% | EKVX NSCLC 60.1% | SN12C renal 75.2% | UO-31 renal 62.1% | TK-10 renal 90% | ACHN renal 48.4% | A498 renal 33% | CCRF-CEM leukemia 20.6% | MOLT-4 leukemia 27.3%

CNS(=O)(=O)Oc1ccc(-c2sc3cc(OS(=O)(=O)NC)ccc3c2C(=O)c2ccc(OCCN3CCCCC3)cc2)cc1
inactive: HCT-15 colon 35.2% | HT29 colon 31.1% | SNB-75 CNS 69.3% | SNB-19 CNS 82.7% | U251 CNS 66.9% | PC-3 prostate 42.4% | SK-MEL-5 melanoma 49.7% | UACC-62 melanoma 74.7% | LOX IMVI melanoma 32.8% | SK-MEL-28 melanoma 79.2% | SK-MEL-2 melanoma 83.7% | EKVX NSCLC 79.6% | SN12C renal 79.5% | UO-31 renal 50.9% | TK-10 renal 99.5% | ACHN renal 96.8% | A498 renal 76.2% | CCRF-CEM leukemia 46.5% | MOLT-4 leukemia 23.2%

CCOC(=O)C(C)(c1ccccc1)c1ccccc1
inactive: HCT-15 colon 104% | HT29 colon 96.2% | SNB-75 CNS 94.2% | SNB-19 CNS 99.3% | U251 CNS 104% | PC-3 prostate 97.8% | SK-MEL-5 melanoma 108% | UACC-62 melanoma 102% | LOX IMVI melanoma 102% | SK-MEL-28 melanoma 111% | SK-MEL-2 melanoma 114% | EKVX NSCLC 102% | SN12C renal 102% | UO-31 renal 94% | TK-10 renal 102% | ACHN renal 112% | A498 renal 105% | CCRF-CEM leukemia 103% | MOLT-4 leukemia 109%

CCC(CC)n1c(C)cc(=O)n1C(CC)CC
inactive: HCT-15 colon 106% | HT29 colon 111% | SNB-75 CNS 95.3% | SNB-19 CNS 96% | U251 CNS 105% | PC-3 prostate 104% | SK-MEL-5 melanoma 98.4% | UACC-62 melanoma 101% | LOX IMVI melanoma 102% | SK-MEL-28 melanoma 107% | SK-MEL-2 melanoma 111% | EKVX NSCLC 113% | SN12C renal 105% | UO-31 renal 115% | TK-10 renal 109% | ACHN renal 101% | A498 renal 116% | CCRF-CEM leukemia 107% | MOLT-4 leukemia 103%

COc1ccc(-c2nnc(SCC(=O)Nc3ccc(C(=O)/C=C/c4ccccc4)cc3)n2-c2ccccc2)cc1OC
inactive: HCT-15 colon 86.5% | HT29 colon 60.3% | SNB-75 CNS 84.2% | SNB-19 CNS 83.3% | U251 CNS 79.5% | PC-3 prostate 69.5% | SK-MEL-5 melanoma 83.1% | UACC-62 melanoma 81.1% | LOX IMVI melanoma 32.5% | SK-MEL-28 melanoma 89.3% | SK-MEL-2 melanoma 100% | EKVX NSCLC 120% | SN12C renal 84.9% | UO-31 renal 69.2% | TK-10 renal 93.1% | ACHN renal 98.9% | A498 renal 82.5% | CCRF-CEM leukemia 93.6% | MOLT-4 leukemia 59.7%
